Assay outcomes (PubChem)
Shiga inhibitor = A qHTS for Small Molecule Inhibitors of Shiga Toxin; Vero cells, Shiga toxin protein synthesis inhibition reporter; AID 2315, 2010; inhibition, % at 38.7 µM; hit rate 9.2% among 290,000; in the data active = inhibition mostly above about 28%, no sharp cut-off; inactive = mostly below about 43%; also: 0% is about no effect
Pf growth 48h = Primary qHTS for delayed death inhibitors of the malarial parasite plastid, 48 hour incubation; hit rate 5.9% among 310,000; AID 504832, 2011; P. falciparum luciferase growth in erythrocytes, 48 h; Potency, µM (titrated, usually from 28.7 µM), inactives show at the top dose activity change, negative = inhibition, most hits filed as inhibitors; also: potency is read from the fitted curve at half-maximal effect; % is scaled to controls: 0 for no effect and ±100 for the full control effect
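Cell-based growth assay: transgenic P. falciparum expressing firefly luciferase, cultured in red cells within RPMI 1640 containing 0.5% w/v Albumax, 24 mM bicarbonate and gentamycin. A drop in luciferase activity indicates inhibition.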
Pf growth 96h = Primary qHTS for delayed death inhibitors of the malarial parasite plastid, 96 hour incubation | hit rate 6.9% among 320,000 | P. falciparum luciferase reporter growth, 96 h | Potency, µM (titrated, usually from 28.7 µM), for the others: top-dose activity change, negative = inhibition, most hits filed as inhibitors | AID 504834, 2011; also: potency is read from the fitted curve at half-maximal effect; % is scaled to controls: 0 for no effect and ±100 for the full control effect
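Delayed-death screen, second-generation endpoint: infected erythrocytes, 2% hematocrit, 0.05% parasitemia final; 96 hours at 37 C, 5% CO2; luciferase detection reagent; luminescence decrease equals reduced growth.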
NS1 function inh = qHTS Assay for Inhibitors of Influenza NS1 Protein Function; Potency, µM (highest dose often 46.1 µM), for the others: at the highest dose activity, positive = more growth; hit rate 0.4% among 270,000; AID 2326, 2010; calls by dose curve; also: potency is read from the fitted curve at half-maximal effect; actives are rising curves; nearly all actives have a fitted effect of over 50% in size
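S. cerevisiae expressing influenza A NS1, grown in glucose, washed, then diluted 1:100 into pH 6.0 -URA galactose medium with 23 nl compound. Growth recovery read as OD600; NS1-free strain serves as control.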
SARS PLpro yeast = qHTS of Yeast-based Assay for SARS-CoV PLP | S. cerevisiae expressing SARS-CoV PLpro, growth rescue | Potency, µM (highest dose often 32.9 µM), without a hit: top-dose activity, positive = growth rescue, usual class: activators | hit rate 0.19% among 330,000; calls by dose curve; also: potency is read from the fitted curve at half-maximal effect; 0% is about no effect; nearly all actives have a fitted effect of over 55% in size
Cycloheximide cs = Cycloheximide Counterscreen for Small Molecule Inhibitors of Shiga Toxin; max response, %; hit rate 12% among 300,000; cell reporter, cycloheximide protein synthesis inhibition counterscreen; in the data active = max response mostly above about 13%, no sharp cut-off; inactive = mostly below about 14%; also: read at 38.3 µM for the half of the compounds with a filed dose; 0% is about no effect
* = called active by the depositor. An excerpt weighted towards active compounds, which were near 21% of everything screened. Unless noted, calls follow the shape of the dose curve; as a rule, active = well fitted inhibition curve with a large enough effect; inconclusive = small, poorly fitted or top-dose-only effect, or another doubt; inactive = no such curve, though single readings can be large or run the other way.

COc1ccc(CC(=O)Nc2ncc([N+](=O)[O-])s2)cc1OC was read as Shiga inhibitor -8, Pf growth 48h -4%, Pf growth 96h 78%, NS1 function inh 7%, SARS PLpro yeast 0% and Cycloheximide cs 0.
For Cc1cccc(OCCn2cc(/C=N/NC(=O)c3ccncc3)c3ccccc32)c1 the results were Shiga inhibitor 28*, Pf growth 48h 28%, Pf growth 96h 4%, NS1 function inh 31%, SARS PLpro yeast inconclusive and Cycloheximide cs 11*.
O=C(CN(Cc1ccco1)C(=O)CNS(=O)(=O)c1ccc(Cl)cc1)NCc1ccco1 was read as Shiga inhibitor -15, Pf growth 48h -3%, Pf growth 96h inconclusive, NS1 function inh -4%, SARS PLpro yeast 0% and Cycloheximide cs -3.
For Cc1cc(NC(=O)CSc2nnc(-c3c[nH]c4ccccc34)n2C)no1 the results were Shiga inhibitor -7, Pf growth 48h -18%, Pf growth 96h -21%, NS1 function inh 9%, SARS PLpro yeast 1% and Cycloheximide cs 8.
Screening COc1cc(-c2nnc(COC(=O)c3cc(C)nc4ccc(C)cc34)o2)cc(OC)c1OC returned Shiga inhibitor -11, Pf growth 96h 15µM*, NS1 function inh 7%, SARS PLpro yeast -6% and Cycloheximide cs 12.
Screening CSc1nc(N)nc(SCC(=O)OC(C)C)c1C#N returned Shiga inhibitor 24, Pf growth 48h 66%, Pf growth 96h 50%, NS1 function inh -5%, SARS PLpro yeast 7% and Cycloheximide cs 6.
`O=C(O)c1ccc(-c2ccc(/C=N/Nc3ccc([N+](=O)[O-])cc3)o2)cc1` gave Shiga inhibitor 92*, Pf growth 48h -17%, Pf growth 96h -7%, NS1 function inh -4%, SARS PLpro yeast -4% and Cycloheximide cs 16*.
`N/C(=N\OC(=O)c1ccc(Cl)cc1[N+](=O)[O-])c1ccccn1` gave Shiga inhibitor 118*, Pf growth 48h -29%, Pf growth 96h -45%, NS1 function inh -119%, SARS PLpro yeast -25% and Cycloheximide cs 48*.
Cc1nc(C)c(NC(=O)OC(C)C)cc1NC(=O)OC(C)C was read as Shiga inhibitor -4, Pf growth 48h 4%, Pf growth 96h 0%, SARS PLpro yeast 1% and Cycloheximide cs 1.
`O=c1c2cnn(-c3ccccc3)c2ncn1Cc1cccnc1` gave Shiga inhibitor -17, Pf growth 48h 17%, Pf growth 96h inconclusive, NS1 function inh 0%, SARS PLpro yeast -3% and Cycloheximide cs -1.
CCCS(=O)(=O)Nc1cccc(-c2nc3cccnc3s2)c1 was read as Shiga inhibitor 57*, Pf growth 48h 24%, Pf growth 96h 12%, NS1 function inh -3%, SARS PLpro yeast -1% and Cycloheximide cs 28*.
Screening CCCS(=O)(=O)n1nc(-c2ccc(C)cc2)cc1N returned Shiga inhibitor 39, Pf growth 96h 4.7µM*, NS1 function inh -3%, SARS PLpro yeast 2% and Cycloheximide cs 15.
`CCN(CC)C(=O)c1ncn(C)c1C(=O)N(CC)CC` gave SARS PLpro yeast 0%.
COc1ccc(CNCCC(c2ccc(OC(C)C)cc2)c2ccccc2OC)cc1 (configuration not stated) was read as Shiga inhibitor -10, Pf growth 48h inconclusive, Pf growth 96h inconclusive, NS1 function inh 0%, SARS PLpro yeast -1% and Cycloheximide cs -7.
Screening O=S(=O)(Nc1ccc(Br)cn1)c1ccc2ccccc2c1 returned Shiga inhibitor -8, Pf growth 48h 20%, Pf growth 96h 20%, NS1 function inh -6%, SARS PLpro yeast -2% and Cycloheximide cs -2.
Screening COc1ccc(CNC(=O)Cc2ccc(NC(=O)C3=C(C)OCCS3)cc2)cc1 returned Shiga inhibitor 56*, Pf growth 48h 100%, Pf growth 96h inconclusive, NS1 function inh 13%, SARS PLpro yeast 2% and Cycloheximide cs 19*.
Screening O=C1c2cc(Cl)ccc2OC2(CCNCC2)C12CC(c1ccccc1)=NO2 (configuration not stated) returned Shiga inhibitor -5, Pf growth 48h inconclusive, Pf growth 96h inconclusive, NS1 function inh 1%, SARS PLpro yeast -3% and Cycloheximide cs -4.
